Experimental data reported in the supplement of paper PMC3334620.
Over roughly 33,000 sequences, “E-score (-0.5 to 0.5)” has its median near -0.036; the highest 2% begin near 0.37. The sample as a whole holds a higher share of the highest values than the screen did.

molecular target: T1, Yer064c (UniProt P40041); experiment: PBM E-score (8-mer binding enrichment) (E-score (-0.5 to 0.5)); higher = stronger / more preferred TF binding; settings: protein concentration: 200 nM; construct: GST-full length
T1 sequence: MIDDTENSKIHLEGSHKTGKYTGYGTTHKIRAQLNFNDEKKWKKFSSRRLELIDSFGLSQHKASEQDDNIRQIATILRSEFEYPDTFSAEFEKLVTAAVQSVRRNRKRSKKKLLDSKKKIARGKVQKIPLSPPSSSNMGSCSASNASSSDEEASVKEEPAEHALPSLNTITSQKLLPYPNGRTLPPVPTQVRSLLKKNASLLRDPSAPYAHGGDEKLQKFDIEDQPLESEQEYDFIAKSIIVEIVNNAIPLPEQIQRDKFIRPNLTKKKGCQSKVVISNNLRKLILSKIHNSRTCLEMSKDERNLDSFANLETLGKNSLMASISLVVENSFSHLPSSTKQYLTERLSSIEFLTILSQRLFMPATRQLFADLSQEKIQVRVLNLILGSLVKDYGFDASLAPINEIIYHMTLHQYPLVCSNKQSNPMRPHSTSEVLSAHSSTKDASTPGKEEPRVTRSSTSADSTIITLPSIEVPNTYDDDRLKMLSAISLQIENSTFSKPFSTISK
How it was run: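 Detection of bound protein used fluorescent anti-GST, with scans normalised by masliner. The proteins were GST-tagged yeast transcription factors applied at about 100-200 nM to universal all-10-mer Agilent arrays made double-stranded by primer extension. Each ungapped eight-base word, pooled with its reverse complement, was scored with an E-score from the Universal PBM Analysis Suite.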

Sequence	PBM E-score
GAGTCAAC	0.474
CCGGGCCC	-0.315
GCGCCATA	-0.26
TGGCTAAA	0.306
ATCAAATC	0.21
AAAGGAAG	-0.0963
CGCCGAAA	-0.059
CGAAAAAA	0.0432
ATAGAGTA	0.134
GACTAGTC	0.408
GCTCCAAC	-0.164
GCGGTTAC	0.0193
AACGGCTT	-0.309
ACATGACT	0.48
GGTCGTGA	-0.0505
ACATGAGC	0.046
AGCGAATA	0.0298
ACCGATCT	-0.255
AGATAGTC	0.403
CCGGGTGA	0.176
AAGACTTC	0.241
ATACTCTC	0.00838
CGGCCCGA	-0.157
ATGTAATC	0.291
AACAGTCG	0.209

Sequence	PBM E-score
AGGGGGAT	-0.373
GGTCAGAA	-0.00031
CGAATCCC	-0.125
GGTCATTA	-0.0121
CTACTAAA	0.00127
CGAGTCCG	0.272
CGTGATTC	0.418
TGGGCTAA	-0.0729
CGTTCACA	0.0136
AAGACTCC	0.387
ACGAGTCT	0.312
GGCACGGA	-0.127
AAGTGACC	-0.00564
CCACCCCA	-0.0763
CATTCGAA	0.0908
ACGACGAA	0.139
ATAAAAAA	0.112
TAATCAGA	0.35
CAGTCGTA	0.265
CCTAAGTC	0.276
GAGTCGGC	0.412
AGCGATCC	-0.315
ACTCTTAG	0.198
TCCAGCCA	-0.198
TACTACTA	0.0844

Sequence	PBM E-score
AGACTGAA	0.241
AGAAGAAC	-0.146
CGTGATTA	0.393
ATCGATAG	0.0388
TACTACCA	0.00773
ACGCATAC	-0.135
AATGAGTC	0.485
ACGCTGTA	-0.00895
GGGACTGA	0.119
GCGTGAAA	-0.106
CAATAGTC	0.409
ACTCACCC	0.401
ACTCACCA	0.388
CCAAGTTA	0.0576
GACGACCC	-0.217
AACTCTCG	-0.105
AGGAATCG	0.235
GTCAGTTA	0.0503
GAGATAGA	-0.206
CTACTCAA	0.162
CGAATCAC	0.4
CTGAGTCC	0.402
TATTCCAA	-0.0766
CTGGAGTA	0.0648
AATAGGAG	-0.113

Sequence	PBM E-score
ACCGGAGA	-0.00273
AGTAGTTA	0.112
TATAGTGA	0.134
AGGACTTA	0.234
AGTTCCAC	-0.0556
GCGTTGCC	-0.252
CGGATTAA	0.208
TAGTCTCA	0.36
CTGAGTGC	-0.0835
GTCGGCGA	0.141
GGTCAGGA	-0.138
CGAGAGAC	0.0137
GTCACCAC	0.29
ACGGGCCT	-0.363
AAATAGTC	0.382
AAGTCGGT	0.0145
TAGCTAAA	0.0446
ATTCAGGG	0.0298
GTTGGTGA	0.115
ATGTAGTG	0.0118
ATGGCTCG	0.237
AACTCCCA	-0.184
AACTATAC	0.172
GAGCCATC	0.342
AGAGAGTC	0.409

Sequence	PBM E-score
CAGACGAG	-0.0357
GATGAATC	0.387
AGATCTCA	0.0373
AGGCGACG	-0.346
CCTTGGAA	-0.185
CCTGCGCA	-0.352
ACACACTG	0.0265
CTAGTCCC	-0.135
CAAATCTC	0.0434
CCTCATAC	-0.153
AGACTCTC	0.334
AATATCCG	-0.0742
ACATGAGT	0.375
GAGAGCCA	0.132
CTGATTGC	0.274
ATCCTTAG	-0.107
CAGTAGTC	0.403
AACAGCAG	-0.26
ATTCACCG	0.0472
GAACTAGA	0.0303
ATGAGGGG	-0.125
CGAGAACA	0.0131
GACTACTA	0.417
AGGCTACC	-0.0969
ATCAGTCC	0.0464

Sequence	PBM E-score
CTCAATCA	0.402
ATTCATTG	0.214
ACAATTAA	0.144
CAAATTTG	0.13
ACGATTAA	0.26
ATGACTTA	0.475
AACTAGCG	-0.119
GACTAATA	0.445
AGTCATCG	0.492
CCTCATCC	-0.323
ATCATTTA	0.327
CGTGACTA	0.486
CCTGAGTC	0.461
GTTGGCAA	-0.14
AACTCCGA	-0.0453
GTAGCGAA	-0.0282
ATGGCGGG	-0.0628
ACTCACAT	0.35
AAACTAAA	0.0515
GGCCGGAA	-0.146
CGTCACCA	-0.0242
CACTAATA	0.134
CGCTGGTA	-0.0555
CGGTAGAG	-0.118
CATTCACG	0.0972

Sequence	PBM E-score
CGGTCACC	-0.0952
ACGTAGTG	-0.132
AGGGATAA	0.093
AGAGTCCG	0.212
ACATGAAT	0.175
AAAGTCCC	-0.235
GCGTAGCC	0.074
ACATGAGA	0.284
CTTGAGGC	-0.146
AAGGCATA	-0.129
AGACTCCC	0.32
CCTGGCAC	-0.304
AGTCGTCG	0.375
GAAGACGC	-0.193
TGATTTAA	0.407
CCTCTGAA	-0.0251
GAGTCAGC	0.48
CCATAGTC	0.396
GATCATTA	0.128
CATACGAC	0.158
ATTTAGTC	0.444
CATTACCC	0.0868
GGCAGTGA	0.0347
AACTCCAA	0.0471
CACTAGTA	-0.0969

Sequence	PBM E-score
AGATGATA	0.0471
GACTCTAC	0.38
CTTCGCGA	0.105
GGAAGTCC	0.0559
GGTCCATA	-0.194
GGTGACTA	0.486
CTGACTGA	0.395
CGATTAGA	0.0752
CGTTTCGC	-0.125
GCTGACGA	0.129
AAGATTTC	0.0103
CGGAATCA	0.392
CGTCGCTC	-0.159
GAACCGTC	-0.209
ATCCCACG	0.07
ACAAGTCG	0.0706
GGGCAAGA	-0.0907
GACTCTCC	0.411
CACTACAC	-0.0592
AAATCACA	0.219
CACAACTG	-0.113
CGGCGAGC	-0.108
ACACCAGG	-0.148
ACTAAGTC	0.376
GCTGACAA	0.00774

Sequence	PBM E-score
ACTCATCC	0.455
GAAGATCC	-0.181
GCAGTCAC	0.435
AGCCTAGC	-0.166
GGGCCCGA	-0.142
AGTGACGA	0.218
CCCAGCTA	-0.0347
ACGGATGG	0.0552
AGCAAATA	-0.157
AGAAGACC	-0.209
GACCGAAC	-0.059
CCCCGCTA	-0.209
AGTACACA	0.239
AATCACAT	0.398
AACTCAAC	0.123
AGCAGAGC	-0.137
GACTTATC	0.307
CTTTCAAA	0.0256
ACTACGAC	0.302
